Results: PubChem BioAssay (NCATS)
“And” between values parts separate entries of the source, which are not always exact repeats. Equal entries are not always repeated. Values without a mark were called inactive. Results filed as inconclusive are left out. Where a call stands in place of a potency, no number is given. The source made the active and inactive calls. Unless noted, calls come from the whole dose curve; as a rule, active = well fitted curve in the direction sought with a large enough effect; inconclusive = small, poorly fitted or top-dose-only effect, or another doubt; inactive = no such curve, though single readings can be large; an effect the other way counts as inactive or inconclusive.

Key:
[1] = target: Vitamin D3 receptor (Homo sapiens) (UniProt P11473); test: qHTS assay for small molecule antagonists of vitamin D receptor signaling (AID 588541; calls by dose curve;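 note: receptor activated by calcitriol during compound treatment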)
Chain of Vitamin D3 receptor (Homo sapiens) (P11473 whole entry, looked up): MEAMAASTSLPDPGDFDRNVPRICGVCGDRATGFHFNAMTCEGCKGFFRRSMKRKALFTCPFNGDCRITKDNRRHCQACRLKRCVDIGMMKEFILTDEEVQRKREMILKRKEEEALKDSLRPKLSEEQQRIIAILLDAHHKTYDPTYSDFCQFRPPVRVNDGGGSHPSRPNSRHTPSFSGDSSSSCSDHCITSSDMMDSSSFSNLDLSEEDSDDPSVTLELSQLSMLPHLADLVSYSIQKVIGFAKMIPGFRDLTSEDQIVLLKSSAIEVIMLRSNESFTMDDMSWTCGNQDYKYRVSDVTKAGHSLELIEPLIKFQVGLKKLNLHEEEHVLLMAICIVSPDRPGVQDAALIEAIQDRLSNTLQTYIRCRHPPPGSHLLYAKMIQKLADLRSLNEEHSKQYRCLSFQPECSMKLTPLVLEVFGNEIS
Outline: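 VDR-UAS-bla HEK293T cells in 2% charcoal-stripped FBS were stimulated with 1-alpha,25-dihydroxyvitamin D3 (3 nM final) plus compound for 16 h at 37 C. The beta-lactamase CCF4 readout was normalized to 50 nM agonist and DMSO, and Hill fits gave IC50.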

[2] = target: Vitamin D3 receptor (Homo sapiens) (UniProt P11473); test: qHTS assay for small molecule agonists of vitamin D receptor signaling (AID 588543; calls by dose curve)
Outline: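 Reporter cells (HEK293T, VDR-UAS-bla) were seeded in medium with 2% charcoal-stripped serum and incubated 5 h, then compounds in concentration series were added for 16 h at 37 °C. Stimulation was scaled between DMSO basal and 50 nM 1α,25-dihydroxyvitamin D3.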

[3] = target: Thyroid hormone receptor beta (Homo sapiens) (UniProt P10828); test: qHTS assay for small molecule antagonists of thyroid hormone receptor beta signaling (AID 588547; active = well fitted inhibition curve with a large enough effect in the signal ratio, with a control signal flat, not every such curve was filed as active; the % refers to the signal ratio;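 note: cells stimulated with 0.4 nM T3 agonist during compound exposure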); settings: TR-UAS-bla HEK293, beta-lactamase ratio, antagonist mode, 18 h
Chain of Thyroid hormone receptor beta (Homo sapiens) (P10828 whole entry, looked up): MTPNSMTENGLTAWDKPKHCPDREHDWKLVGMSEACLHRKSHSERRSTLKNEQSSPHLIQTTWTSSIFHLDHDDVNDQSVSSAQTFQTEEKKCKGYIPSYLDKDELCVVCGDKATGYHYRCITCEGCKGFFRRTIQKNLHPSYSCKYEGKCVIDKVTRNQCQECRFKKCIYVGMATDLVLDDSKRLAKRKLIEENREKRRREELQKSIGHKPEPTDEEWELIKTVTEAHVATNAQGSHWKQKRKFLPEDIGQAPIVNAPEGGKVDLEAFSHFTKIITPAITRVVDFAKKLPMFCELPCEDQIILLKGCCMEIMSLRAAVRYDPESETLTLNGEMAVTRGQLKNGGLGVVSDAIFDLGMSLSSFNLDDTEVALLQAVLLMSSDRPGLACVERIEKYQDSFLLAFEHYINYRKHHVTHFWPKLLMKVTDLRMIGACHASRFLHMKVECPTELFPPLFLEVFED
Outline: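 TR-UAS-bla GripTite HEK293 cells in 2% charcoal/dextran FBS medium; compounds 0.59 nM to 92 uM with T3 at 0.4nM final, 18 h at 37 C. Beta-lactamase read by CCF4 fluorescence (460/530 nm); Hill fits gave IC50 and efficacy.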

[4] = Cell Viability - BJ (AID 421; calls by dose curve;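 note: potency is the fitted concentration of half-maximal effect; cells exposed to compound for 40 hours at 37 °C before readout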); settings: BJ fibroblast viability, qHTS
Outline: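 Quantitative HTS: ATP depletion in BJ cells after 40 hr compound exposure in complete culture medium, detected with CellTiter-Glo; AC50 from standard Hill fits.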

[5] = Cell Viability - Hek293 (AID 427;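 active = compounds whose dose-response curve shows a full or clear partial loss of cell viability, called from curve shape rather than a numeric limit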;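 note: potency is the fitted concentration of half-maximal effect; cells exposed to compound for 40 hours at 37 °C before reading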); settings: qHTS
Outline: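 AC50 values derive from Hill-modelled concentration-response of ATP-based luminescence, normalized between DMSO-only and 100 uM tamoxifen controls. Cells were exposed in complete culture medium for 40 hr at 37 °C before detection.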

[6] = Cell Viability - SK-N-SH (AID 435; calls by dose curve;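 note: potency is the fitted concentration of half-maximal effect; compound exposure lasted 40 h at 37 °C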); settings: SK-N-SH neuroblastoma cell viability qHTS
Outline: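 Luminescent ATP signal served as the viability read-out after 40 hours of compound treatment of human neuroblastoma SK-N-SH cells. Concentration-response data, scaled between DMSO and 100 uM tamoxifen, gave AC50 values by standard Hill modeling.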

[7] = Cell Viability - Renal Proximal Tubule (AID 545); settings: renal proximal tubule cells viability, primary cells of rat origin; at 91.7 µM (top of the series); note: nearly all actives have a fitted effect of over 40% in size
Outline: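 Luminescent ATP signal (CellTiter-Glo) served as the viability read-out after 40 hr compound exposure of freshly isolated rat proximal tubule cells at 37 °C. Concentration-dependent ATP loss was fitted with the Hill equation to give AC50.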

[8] = Cell Viability - Mesenchymal (AID 546); settings: mesenchymal cells viability, qHTS; activity change, negative = cytotoxicity: at 91.7 µM (top of the series);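 note: cells exposed to compound for 40 hours before reading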
Outline: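 Human kidney mesenchymal cells from normal renal glomeruli, 1000 cells/well, rested 5 hr at 37 °C, then treated 40 hr at 37 °C in complete medium. Cellular ATP read by CellTiter-Glo luminescence; AC50 from Hill-equation fits.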

[9] = Cellular Toxicity (caspase-3) HepG2 (AID 654);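 note: cells exposed to compound for 16 hours before reading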
Outline: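 HepG2 cells (1500/well) were treated 16 h at 37 °C in complete medium, then caspase 3/7 activity was read by Caspase-Glo luminescence. Data were normalized to DMSO and 100 uM tamoxifen; AC50 came from Hill-equation fits of qHTS concentration-response.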

[10] = Cellular Toxicity (caspase-3) Jurkat (AID 655); settings: Jurkat caspase-3 activation, luminescence, DMSO = 0%, tamoxifen = 100%; at 92.2 µM (top of the series);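 note: cells exposed to compound for 16 h at 37 °C before reading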
Outline: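 5000 Jurkat cells/well; compound 16 hr, 37 °C; Caspase-Glo 3/7 added, 20 min RT; luminescence read. Norm: DMSO = 0%, tamoxifen 100 uM = 100%. AC50, Hill model.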

[11] = Cellular Toxicity (caspase-3) HUV-EC-C (AID 656)
Outline: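 qHTS; HUV-EC-C, 1000 cells/well; 5 hr settle, 16 hr cmpd, 37°C; Caspase-Glo 3/7, 20 min RT; luminescence. Norm: DMSO = 0%, tamoxifen 100 uM = 100%. Hill-fit AC50.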

[12] = Cellular Toxicity (caspase-3) SHSY5Y (AID 657)
Outline: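 qHTS, SH-SY5Y, 1500 cells/well, 5 h pre-incubation 37 °C; compound 16 h 37 °C; Caspase-Glo 3/7 1 h RT; luminescence. Norm.: DMSO = 0, 10 uM staurosporine = 100%. Hill fit → AC50.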

[13] = Cellular Toxicity (caspase-3) BJ (AID 658)
Outline: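 BJ human foreskin fibroblasts, 1000 cells/well, treated 16 hours at 37 °C in complete medium; caspase 3/7 activity by Caspase-Glo luminescence after 1 hr at room temperature. Normalized to DMSO and 10 uM staurosporine; AC50 from Hill fits.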

[14] = Cellular Toxicity (caspase-3) MRC-5 (AID 659)
Outline: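 MRC-5 human normal lung fibroblasts, 1500 cells/well, treated 16 h at 37 °C in complete medium. Caspase 3/7 measured by Caspase-Glo luminescence after 1 h at room temperature. Normalized to DMSO and 10 uM staurosporine; AC50 from Hill fit.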

[15] = Cellular Toxicity (caspase-3) Mesangial (AID 660)
Outline: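 Human renal glomerular mesangial cells, 1000/well, 5 h at 37 C before 16 h compound treatment. Caspase-Glo 3/7 luminescence after 20 min; normalized to DMSO and 100 uM tamoxifen, AC50 from Hill fit.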

[16] = Cellular Toxicity (caspase-3) SK-N-SH (AID 661)
Outline: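 Human SK-N-SH neuroblastoma cells, 1500/well, were exposed to compounds for 16 hours at 37 °C. Caspase-Glo 3/7 luminescence was normalized to DMSO (basal) and 10 uM staurosporine (100%), and AC50 came from a Hill fit.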

[17] = Cellular Toxicity (caspase-3) H-4-II-E (AID 663); settings: Potency: caspase-3 activation;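 note: cells exposed to compound for 16 hr before readout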
Outline: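 Rat hepatoma H-4-II-E cells (1500/well) plated 5 hr, then exposed to compound titrations for 16 hr at 37 °C. Caspase-Glo 3/7 luminescence read after 20 min at RT; data normalized to DMSO and 100 uM tamoxifen, AC50 from Hill fits.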

[18] = Cellular Toxicity (caspase-3) Hek293 (AID 664);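 note: cells exposed to compound for 16 h at 37 °C before readout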
Outline: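 HEK293 cells in complete medium treated 16 h at 37 °C, then Caspase-Glo 3/7 luminescence read after 20 min at room temperature. Normalized to DMSO and 100 uM tamoxifen; AC50 from Hill fit of concentration-response.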

[19] = qHTS Assay for Identification of Small Molecule Inducers of Hypoxia Response (AID 2120; active = well fitted curve in the direction sought with a large enough effect in the signal ratio, with a control signal flat, not every such curve was filed as active; the % refers to the signal ratio)
Outline: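 HRE-bla ME-180 cells in Opti-MEM with 0.5% dialyzed FBS, pre-plated 4-5 h, then compound titration for 17 h at 37 degrees Celsius. CCF4 loaded 2.5 h at room temperature; 460/530 nm ratio gave %Activity and AC50 for induction.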

[20] = target: Voltage-gated inwardly rectifying potassium channel KCNH2 (Homo sapiens) (UniProt Q12809); test: qHTS Assay for Small Molecule Inhibitors of the Human hERG Channel Activity (AID 588834);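 note: top concentration of the series differs between compounds; lower thallium flux fluorescence means stronger hERG block; nearly all actives have a fitted effect of over 50% in size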
Chain of Voltage-gated inwardly rectifying potassium channel KCNH2 (Homo sapiens) (Q12809 whole entry, looked up): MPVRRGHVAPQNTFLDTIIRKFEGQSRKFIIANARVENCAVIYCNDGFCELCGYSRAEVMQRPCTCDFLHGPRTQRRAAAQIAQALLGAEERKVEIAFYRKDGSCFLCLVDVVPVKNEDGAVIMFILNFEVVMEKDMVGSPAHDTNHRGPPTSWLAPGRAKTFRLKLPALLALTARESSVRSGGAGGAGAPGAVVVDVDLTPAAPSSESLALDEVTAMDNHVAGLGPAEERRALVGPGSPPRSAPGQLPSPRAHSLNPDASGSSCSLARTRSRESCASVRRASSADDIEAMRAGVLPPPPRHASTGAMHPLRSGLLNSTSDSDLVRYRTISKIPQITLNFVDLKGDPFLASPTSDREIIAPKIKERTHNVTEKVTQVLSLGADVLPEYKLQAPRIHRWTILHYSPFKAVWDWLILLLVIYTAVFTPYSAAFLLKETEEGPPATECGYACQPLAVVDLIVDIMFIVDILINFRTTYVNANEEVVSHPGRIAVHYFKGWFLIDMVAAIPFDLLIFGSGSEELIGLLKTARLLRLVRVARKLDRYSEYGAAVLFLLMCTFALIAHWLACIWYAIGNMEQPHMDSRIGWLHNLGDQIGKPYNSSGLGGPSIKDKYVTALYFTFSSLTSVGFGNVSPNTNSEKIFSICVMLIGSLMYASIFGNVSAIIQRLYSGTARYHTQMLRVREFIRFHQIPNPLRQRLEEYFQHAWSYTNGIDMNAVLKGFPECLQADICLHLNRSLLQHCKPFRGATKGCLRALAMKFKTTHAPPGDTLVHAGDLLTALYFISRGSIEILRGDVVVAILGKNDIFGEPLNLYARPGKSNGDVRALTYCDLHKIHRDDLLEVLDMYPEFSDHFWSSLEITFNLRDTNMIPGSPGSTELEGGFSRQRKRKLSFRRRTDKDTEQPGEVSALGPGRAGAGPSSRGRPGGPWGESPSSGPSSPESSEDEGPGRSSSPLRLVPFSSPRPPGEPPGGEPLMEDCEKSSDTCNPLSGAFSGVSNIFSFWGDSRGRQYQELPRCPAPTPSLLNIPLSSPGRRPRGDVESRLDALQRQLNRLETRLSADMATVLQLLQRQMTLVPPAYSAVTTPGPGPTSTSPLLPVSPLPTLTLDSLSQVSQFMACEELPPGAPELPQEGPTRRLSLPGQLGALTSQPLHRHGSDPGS
Outline: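 hERG-BacMam U2OS, 2000 cells/well; 0.7X FluxOR loading 1 hr RT dark; cpd ~10 min 37 °C; stim buffer; FDSS fluorescence 2 min @ 1 s; AC50 Hill fit.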

Row | Compound | outcome [1] | outcome [2] | activity change % (negative = inhibition) [3] | Potency [4] [µM] | Potency [5] [µM] | Potency [6] [µM] | activity change, negative = cytotoxicity [7] [%] | activity change, negative = cytotoxicity [8] [%] | outcome [9] | caspase-3 activation [10] | outcome [11] | outcome [12] | outcome [13] | outcome [14] | outcome [15] | outcome [16] | Potency [17] | outcome [18] | outcome [19] | Potency [20]
1 | C=CC(C)(CCC=C(C)C)OC(C)=O (stereo not given) | inactive | inactive | -2.58% |  |  |  |  |  |  |  |  |  |  |  |  |  |  |  |  | 
2 | COc1ccc(/C=C/c2cc(OC)cc(=O)o2)cc1 | inactive | inactive | -10.8% | > 92 | > 92 | > 92 | -20.5 | -3.53 | inactive | -4.41% | inactive | inactive | inactive | inactive | inactive | inactive | inactive | inactive | inactive | inactive
3 | CCCCCCCCCCCCCC(=O)O | inactive | inactive | 8.19% and 13.5% | > 92 | > 92 | > 92 | -23 | 1.41 | inactive | -2.86% | inactive | inactive | inactive | inactive | inactive | inactive | inactive | inactive | inactive | inactive
4 | C=C(C)C1CC=C(C)C(O)C1 (stereo not given) |  |  | 0.818% | > 92 | > 92 | > 92 | 6.86 | 2.7 | inactive | -2.18% | inactive | inactive | inactive | inactive | inactive | inactive | inactive | inactive | inactive | inactive
5 | C=CCc1ccc(OC)c(OC)c1 | inactive | inactive | 11.4% | > 92 | > 92 | > 92 | -5.61 | -7.19 | inactive | -0.00061% | inactive | inactive | inactive | inactive | inactive | inactive | inactive | inactive | inactive | inactive
6 | C=CC(=C)CCC=C(C)C | inactive | inactive | 9.36% | > 92 | > 92 | > 92 | 6.82 | -3.53 | inactive | -0.362% | inactive | inactive | inactive | inactive | inactive | inactive | inactive | inactive | inactive | inactive
7 | COc1cc(/C=C/c2ccccc2)oc(=O)c1 | inactive | inactive | -8.32% | > 92 | > 92 | > 92 | -15.2 | -9.29 | inactive | -4.56% | inactive | inactive | inactive | inactive | inactive | inactive | inactive | inactive | inactive | inactive
8 | O=C(O)c1ccccc1 | inactive | inactive |  | > 92 | > 92 | > 92 | -3.81 | 4.89 | inactive | 0.102% | inactive | inactive | inactive | inactive | inactive | inactive | inactive | inactive | inactive | inactive
9 | CC1=C2[C@H](/C=C(\C)C(=O)O)CC[C@@H](C)[C@H]2CC1 | inactive | inactive | 11.8% | > 92 | > 92 | > 92 | -15.1 | 9.76 | inactive | 97.3% (active) | inactive | inactive | inactive | inactive | inactive | inactive | inactive | inactive | inactive | inactive
